Measured values taken from PubChem BioAssay AID602393 (Broad Institute, 2012).
Hit rate of the full screen: of about 350,000 compounds, about 7,000 (2%) were called active. Cut-off read from the data, not from the text of the source: active = activation above about 40%; inconclusive = no clear call, values can overlap the other calls; inactive = below that. For the sample, actives were picked, then their nearest neighbours and some compounds at random.

Experiment: raisers of Bmi1 knock-in reporter signal – mouse ES cells, Bmi1 luciferase knock-in, single point, esBAF inhibitor project, primary screen (AID 602393);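 note: 0% = median of the plate's neutral control wells and 100% = double that signal; a rise in the Bmi1 reporter signal indicates esBAF inhibition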
Details: 24 h, at 12.5 µM, active compounds read high, 100% = twice the neutral-well signal
With `O=C(CC(O)(C(F)(F)F)C(F)(F)F)Nc1ccc(Cl)c(Cl)c1` the reporter increase was -47.8% (inactive).
With `C=CCn1c(SCc2ccccc2)nc2c1c(=O)[nH]c(=O)n2C` the reporter increase was 8.86% (inactive).
For `CS(=O)(=O)N1CCc2cc(C(=O)Nc3ccccc3Br)ccc21`, the reporter increase was 34.7% (inactive).
In the case of `COc1ccccc1S(=O)(=O)N1CC[C@H]2[C@@H](CO)N(C)c3ccc(C#Cc4ccccc4)cc3[C@H]21`, the reporter increase is reported as -3.04% (inactive).
For `COc1cc(OC)cc(C(=O)NNC(=O)Cc2cccs2)c1`, the reporter increase was 3.48% (inactive).
With `COc1ccccc1-c1cccc(-c2nc(C(=O)N3CCN(C)CC3)cc3c2[C@H](CCO)N([S@@](=O)C(C)(C)C)C3)c1` the reporter increase was -0.462% (inactive).
For `CCCNC(=O)N1[C@H](C#N)[C@@H](c2ccccc2)[C@H]1CO`, the reporter increase was -3.13% (inactive).
For `c1ccc(CCc2ccccn2)cc1`, the reporter increase was 16.6% (inactive).
In the case of `O=C(N/N=C\c1cccc(Br)c1)c1ccccc1-n1cccc1`, the reporter increase is reported as 3.44% (inactive).
In the case of `COc1ccccc1Nc1ncc(C(C)=O)c(C)n1`, the reporter increase is reported as 43.9% (active).
For `COc1ccc(OCc2ccc(-c3nc4ccccc4c(=O)n3N)o2)cc1`, the reporter increase was 54.8% (active).
With `COC(=O)c1ccc(CNC(=O)c2ccc3oc(C(C)C)nc3c2)cc1` the reporter increase was 49% (active).
For `COCC(=O)Nc1ccc2c(c1)C(=O)N(C)[C@@H]1CC[C@H](CC(=O)NCC3CC3)O[C@@H]1CO2`, the reporter increase was -2.01% (inactive).
For `Cc1ccc(CC2CC(=O)N(c3ccc4c(c3)OCCO4)C2=O)cc1` (stereo not given), the reporter increase was 11.3% (inactive).
With `COc1ccc(N2C(=O)CN=C2Nc2cccc(C)c2C)cc1OC` the reporter increase was -1.36% (inactive).
For `Cc1cc(NC(=O)COn2nnc3ccccc32)no1`, the reporter increase was -6.87% (inactive).
With `Cc1ccc(S(=O)(=O)Nc2ccc3c(c2)C(=O)N([C@H](C)CO)C[C@@H](C)[C@H](CN(C)S(=O)(=O)c2cccs2)OCCCC[C@@H](C)O3)cc1` the reporter increase was 5.34% (inactive).
In the case of `COc1ccc(NC2=CC(=S)NC(C)(C)C2)cc1`, the reporter increase is reported as 1.51% (inactive).
In the case of `CS(=O)(=O)Nc1ccc(C2=NN(S(C)(=O)=O)C(c3cccs3)C2)cc1` (stereo not given), the reporter increase is reported as 58.2% (active).
In the case of `CN(Cc1nc2ccccc2s1)C(=O)c1ccc(F)cc1`, the reporter increase is reported as 8.62% (inactive).
With `CCC(=O)N1CCCCN2[C@H](C1)[C@@H](c1ccc(C#CCOC)cc1)[C@@H]2CO` the reporter increase was 3.27% (inactive).
In the case of `COc1ccc(/C=C/C(=O)c2cc(Br)ccc(=O)c2O)cc1`, the reporter increase is reported as -9.92% (inactive).
With `CN(C)c1ccc(CSc2ccccc2)cc1` the reporter increase was 75.8% (active).
With `Cc1cc(Cl)c2oc(C(=O)N(C)C(C)c3ccccn3)c(C)c2c1` (stereo not given) the reporter increase was 31.4% (inactive).
For `O=C(C[C@H]1C[C@@H]2c3cc(NC(=O)C4CCC4)ccc3O[C@@H]2[C@@H](CO)O1)NCCN1CCCCC1`, the reporter increase was -1.5% (inactive).
For `O=C(NCc1ccccc1Cl)C1CCCO1` (stereo not given), the reporter increase was -4.1% (inactive).
For `O=C(CSCc1ccc(Cl)cc1)N1CCCCC1`, the reporter increase was 47.9% (active).
In the case of `CCc1ccccc1OCC(=O)Nc1nnc(C2CC2)s1`, the reporter increase is reported as 1.33% (inactive).
For `C[C@@H]1CCCCO[C@@H](CN(C)S(=O)(=O)c2ccc(F)cc2)[C@@H](C)CN([C@@H](C)CO)C(=O)c2cc(NC(=O)Nc3ccc(F)cc3)ccc2O1`, the reporter increase was 3.89% (inactive).
In the case of `Cc1ccc(OC(=O)c2c(C)nn(-c3ccccc3)c2C)cc1`, the reporter increase is reported as 65% (active).
For `O=C1/C(=C/c2cccs2)CCc2ccccc21`, the reporter increase was 56.4% (active).
For `COc1cccc(NC(=O)Nc2ccc3c(c2)C(=O)N(C)C[C@H](OC)[C@@H](C)CN[C@@H](C)CO3)c1`, the reporter increase was 2.37% (inactive).
For `Cc1ccc(-n2ncc3c(Nc4cccc(C(=O)O)c4)ncnc32)cc1`, the reporter increase was 57.1% (active).
In the case of `C[C@H]1CN([C@@H](C)CO)C(=O)c2cc(C3=CCCC3)cnc2O[C@H]1CN(C)C(=O)Nc1ccc(F)cc1`, the reporter increase is reported as -1.8% (inactive).
With `O=C(NCCOc1ccccc1)c1ccccc1F` the reporter increase was -7.45% (inactive).
For `COc1cccc(C2CC(c3ccccc3)=NN2S(=O)(=O)c2ccccc2)c1OC` (stereo not given), the reporter increase was -2.12% (inactive).
In the case of `CCS(=O)(=O)n1nc(-c2ccc(OC)cc2)nc1SC`, the reporter increase is reported as 55.7% (active).
In the case of `CCCNC(=O)C[C@@H]1C[C@@H]2c3cc(N(C)C)ccc3O[C@@H]2[C@H](CO)O1`, the reporter increase is reported as 1.01% (inactive).
For `CCCNC(=O)N(C)C[C@H]1Oc2cc(C#C[C@@H](C)O)ccc2S(=O)(=O)N([C@H](C)CO)C[C@H]1C`, the reporter increase was -0.613% (inactive).
With `CN1C(=O)c2cc(NC(=O)c3ccccc3)ccc2OC[C@@H]2O[C@H](CC(=O)NCC3CC3)CC[C@@H]21` the reporter increase was 6.3% (inactive).
For `C[C@@H]1CN([C@@H](C)CO)C(=O)Cc2cc(NC(=O)Nc3ccc(F)cc3)ccc2O[C@@H]1CN(C)C(=O)NC1CCCCC1`, the reporter increase was 1.74% (inactive).
In the case of `CO[C@@H]1CN(C)C(=O)c2cc(NC(=O)C3CCC3)ccc2OC[C@H](C)N(Cc2ccccn2)C[C@H]1C`, the reporter increase is reported as 1.86% (inactive).
With `CCN(CC)S(=O)(=O)c1ccc(-c2cn3ccc(C)cc3n2)cc1` the reporter increase was 42.3% (active).
In the case of `Cc1ccc(S(=O)(=O)Nc2ccc3c(c2)C(=O)N([C@H](C)CO)C[C@@H](C)[C@H](CN(C)C(=O)Nc2ccc(C(F)(F)F)cc2)OCCCC[C@H](C)O3)cc1`, the reporter increase is reported as -0.527% (inactive).
In the case of `Cc1ccc(CNC(=O)CCNC(=O)Cn2ccc3ccccc3c2=O)cc1`, the reporter increase is reported as -7.21% (inactive).
In the case of `CN1C(=O)c2cc(NC(=O)c3ccc(Cl)cc3)ccc2OC[C@@H]2O[C@@H](CC(=O)O)CC[C@H]21`, the reporter increase is reported as 5.97% (inactive).
With `Cc1ccc(S(=O)(=O)c2c(COC(=O)c3cccc(Cl)c3)c(-c3ccccc3)nn2C)cc1` the reporter increase was 12.1% (inactive).
With `O=C(C1CCCC1)N1[C@H](CO)[C@H]2c3ccccc3N(S(=O)(=O)c3ccccc3)C[C@H]21` the reporter increase was -4.06% (inactive).
For `C[C@H](CO)N1C[C@H](C)[C@@H](CN(C)C(=O)Nc2ccc3c(c2)OCO3)OCCCC[C@H](C)Oc2ccc(NS(=O)(=O)c3cn(C)cn3)cc2C1=O`, the reporter increase was -2.06% (inactive).
In the case of `CO[C@H]1CN(C)C(=O)c2cc(NC(C)=O)ccc2OC[C@H](C)N(C(=O)C2CC2)C[C@H]1C`, the reporter increase is reported as -2.16% (inactive).
For `COc1cccc(C(=O)Nc2nnc(S(=O)(=O)N3CCOCC3)s2)c1`, the reporter increase was 1.13% (inactive).
In the case of `CCc1ccc(NC(=O)Cn2nnc(C(=O)NCc3ccc4c(c3)OCO4)c2N)cc1`, the reporter increase is reported as -0.239% (inactive).
With `O=C(c1ccco1)N1CCN(C(=O)c2ccc(COc3ccc(F)cc3)o2)CC1` the reporter increase was -8.59% (inactive).
For `CC(=O)N[C@@H]1C=C[C@H](CC(=O)NCC2CCCCC2)O[C@H]1CO`, the reporter increase was 4.99% (inactive).
For `COc1ccc(CN(C)C[C@H]2OCCCC[C@H](C)Oc3ccc(NC(=O)NC4CCCCC4)cc3C(=O)N([C@@H](C)CO)C[C@@H]2C)cc1`, the reporter increase was 2.7% (inactive).
With `CSc1ncc(C(=O)NCCCc2ccccc2)c(C)n1` the reporter increase was 5.19% (inactive).
In the case of `C[C@@H]1CCCCO[C@@H](CN(C)C(=O)c2ccccc2)[C@@H](C)CN([C@@H](C)CO)C(=O)c2cc(NS(=O)(=O)c3ccccc3)ccc2O1`, the reporter increase is reported as 12.6% (inactive).
In the case of `Cn1c(SCc2c(F)cccc2Cl)nnc1-c1cnccn1`, the reporter increase is reported as 59% (active).
For `O=C(NC1CCCCC1)N[C@H]1CC[C@H](CCNS(=O)(=O)c2ccc(F)cc2)O[C@H]1CO`, the reporter increase was 12.9% (inactive).
For `CC(C)NC(=O)N[C@@H]1CC[C@H](CCn2cc(-c3ccccc3)nn2)O[C@H]1CO`, the reporter increase was 1.66% (inactive).
In the case of `FC(F)(F)c1ccccc1Cc1c(-c2ccccc2)nc2c3ccccc3ccn12`, the reporter increase is reported as 3.35% (inactive).
With `COc1ccccc1NC(=O)N[C@H]1CC[C@H](CCNS(=O)(=O)c2ccc(Cl)cc2)O[C@H]1CO` the reporter increase was 16.7% (inactive).
In the case of `COc1ccc(NC(=O)Nc2ccc3c(c2)C(=O)N([C@@H](C)CO)C[C@@H](C)[C@H](CN(C)C(=O)CCC(F)(F)F)OCCCC[C@@H](C)O3)cc1`, the reporter increase is reported as 11% (inactive).
With `Cc1cc(OCc2cc(C(=O)NCc3cc(C(C)C)no3)no2)cc(C)c1Cl` the reporter increase was 81.9% (active).
In the case of `CC(C)NC(=O)N(C)C[C@H]1Oc2c(NC(=O)c3ccncc3)cccc2C(=O)N([C@@H](C)CO)C[C@H]1C`, the reporter increase is reported as 1.56% (inactive).
For `O=S(=O)(Nc1ccc2cn[nH]c2c1)c1ccccc1`, the reporter increase was -0.15% (inactive).
In the case of `COc1ccc(CNC(=O)C[C@H]2CC[C@H](NC(=O)Nc3ccc4c(c3)OCO4)[C@H](CO)O2)cc1`, the reporter increase is reported as -2.93% (inactive).
For `COc1ccc(NC(=O)N(C)C[C@@H]2Oc3ncc(-c4ccc(C#N)cc4)cc3C(=O)N([C@@H](C)CO)C[C@H]2C)cc1`, the reporter increase was -0.692% (inactive).
For `COc1ccccc1-c1nnc(SCC(=O)N2CC(C)CC(C)C2)o1` (stereo not given), the reporter increase was 0.0545% (inactive).
With `C[C@H](CO)N1C[C@H](C)[C@@H](CN(C)S(=O)(=O)c2ccc(F)cc2)Oc2ccc(NC(=O)CCCCCC(=O)Nc3ccccc3N)cc2CC1=O` the reporter increase was 1.27% (inactive).
For `C[C@@H]1CCCCO[C@H](CN(C)C(=O)CCCN(C)C)[C@H](C)CN([C@H](C)CO)C(=O)c2cc(NC(=O)CCC(F)(F)F)ccc2O1`, the reporter increase was -8.36% (inactive).
With `C[C@@H]1CN([C@@H](C)CO)C(=O)c2cc(NS(=O)(=O)c3cn(C)cn3)ccc2O[C@@H](C)CCCCO[C@H]1CN(C)S(=O)(=O)c1cccs1` the reporter increase was -0.192% (inactive).
In the case of `Cc1csc(NC(=O)c2ccc(C)s2)n1`, the reporter increase is reported as 50.8% (active).
For `CCc1ccccc1NC(=O)c1cc(-c2ccc3c(c2)OCO3)on1`, the reporter increase was 43.8% (active).
In the case of `CC1CCCC(C)N1C(=O)CN1CCN(c2nc(-c3ccc(F)cc3)cs2)CC1` (stereo not given), the reporter increase is reported as 7.37% (inactive).
In the case of `COc1cccc(S(=O)(=O)N[C@H]2C=C[C@H](CC(=O)NC3Cc4ccccc4C3)O[C@H]2CO)c1`, the reporter increase is reported as -3.77% (inactive).
In the case of `COc1ccccc1NC(=O)C1CCCN(c2cc(C)nc3ncnn23)C1` (stereo not given), the reporter increase is reported as -8.67% (inactive).
For `COc1ccc(S(=O)(=O)Nc2ccc3c(c2)C(=O)N([C@@H](C)CO)C[C@H](C)[C@@H](CN(C)C(=O)c2ccccc2)OCCCC[C@H](C)O3)cc1`, the reporter increase was -1.88% (inactive).
In the case of `CCOC(=O)c1cc2cc(C)ccc2[nH]1`, the reporter increase is reported as 70.2% (active).
For `CCN(CC)S(=O)(=O)c1ccc2nc(CSc3nnnn3-c3ccc(O)cc3)[nH]c2c1`, the reporter increase was 1.1% (inactive).
